Source: PubChem BioAssay
Cycloheximide cs – counter-screen for Shiga toxin inhibitors: cycloheximide protein synthesis inhibition; hit rate 12% among 300,000; max response, %; AID 2314; cell reporter, cycloheximide protein synthesis inhibition counterscreen; in the data active = max response mostly above about 13%, no sharp cut-off; inactive = mostly below about 14%; note: read at 38.3 µM for the half of the compounds with a filed dose; 0% is about no effect
SARS PLpro yeast – SARS-CoV PLP inhibition in yeast; S. cerevisiae expressing SARS-CoV PLpro, growth rescue; Potency, µM (top dose mostly 32.9 µM), for inactives: at the highest dose activity, positive = growth rescue, hits mostly activators; hit rate 0.19% among 330,000; AID 485353; note: potency is the fitted concentration of half-maximal effect; 0% is about no effect; nearly all actives have a fitted effect of over 55% in size
Pf growth 96h – inhibits malaria parasite growth, 96 h; Potency, µM (highest dose often 28.7 µM), for inactives: top-dose activity change, negative = inhibition, actives largely listed as inhibitors; hit rate 6.9% among 320,000; P. falciparum luciferase reporter growth, 96 h; active = well fitted inhibition curve with a large enough effect; inconclusive = small, poorly fitted or top-dose-only effect, or another doubt; inactive = no such curve, though single readings can be large or run the other way; note: potency is the fitted concentration of half-maximal effect; % is set by controls: 0 for no effect and ±100 for the full control effect
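Parasite growth measured via integrated firefly luciferase reporter in P. falciparum. Infected erythrocytes at 2% hematocrit, 0.05% parasitemia final were treated 96 hours at 37 C under 5% CO2, and luminescence was read.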
Pf growth 48h – P. falciparum growth inhibition at 48 hours (one generation). Potency, µM (doses to about 28.7 µM), for inactives: top-dose activity change, negative = inhibition, actives largely listed as inhibitors. hit rate 5.9% among 310,000. AID 504832. P. falciparum luciferase growth in erythrocytes, 48 h; active = well fitted inhibition curve with a large enough effect; inconclusive = small, poorly fitted or top-dose-only effect, or another doubt; inactive = no such curve, though single readings can be large or run the other way; note: potency is the fitted concentration of half-maximal effect; % is set by controls: 0 for no effect and ±100 for the full control effect
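Luciferase-expressing parasites in RBCs, 2% Hct / 0.1% parasitemia final; RPMI 1640 + 0.5% Albumax; 37 C, 5% CO2, one generation; luminescence read-out, lower signal = inhibition.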
Shiga inhibitor – Shiga toxin inhibition; Vero cells, Shiga toxin protein synthesis inhibition reporter; AID 2315; hit rate 9.2% among 290,000; inhibition, % at 38.7 µM; in the data active = inhibition mostly above about 28%, no sharp cut-off; inactive = mostly below about 43%; note: 0% is about no effect
NS1 function inh – inhibitors of influenza NS1 protein function. Potency, µM (highest dose often 46.1 µM), inactives show at the top dose activity, positive = more growth. hit rate 0.4% among 270,000. AID 2326; note: potency is the fitted concentration of half-maximal effect; actives are rising curves; nearly all actives have a fitted effect of over 50% in size
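S. cerevisiae expressing influenza A NS1, grown in glucose, washed, then diluted 1:100 into pH 6.0 -URA galactose medium with 23 nl compound. Growth recovery read as OD600; NS1-free strain serves as control.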
The depositor's hits bear a star; [ ] = another dose, or the depositor's remark. Only some compounds are listed: those with a hit (about 21% of all), similar ones and a draw of the others. Unless noted, calls come from the whole dose curve.

What do the screens show for `O=C(CN1C(=O)S/C(=C\c2ccccc2F)C1=O)NC1C=CS(=O)(=O)C1` (stereo not given)?
Cycloheximide cs: -2.8; SARS PLpro yeast: -1.1%; Pf growth 96h: inconclusive; Pf growth 48h: inconclusive; Shiga inhibitor: -3.6; NS1 function inh: -4.0%

Results for O=C(CSc1ncccn1)Nc1ccc2c(c1)OCO2 ?
SARS PLpro yeast: 2.3%

Results for S=C(NC1CCCCC1)N1CCc2[nH]c3ccccc3c2C1 ?
Cycloheximide cs: 7.5; SARS PLpro yeast: 0.3%; Pf growth 96h: inconclusive; Pf growth 48h: inconclusive; Shiga inhibitor: 44.0*; NS1 function inh: -1.9%

How did Cc1ccc(-c2nc3scc(CCNS(=O)(=O)c4ccc(Oc5ccccc5)cc4)n3n2)cc1 do in these assays?
Cycloheximide cs: -8.3; Shiga inhibitor: -14.4

What do the screens show for `CCc1ccc(NC(=O)c2ccc(F)c(S(=O)(=O)N(CC)c3ccccc3)c2)cc1`?
Cycloheximide cs: 14.5*; SARS PLpro yeast: 1.5%; Pf growth 96h: inconclusive; Pf growth 48h: 9.28µM*; Shiga inhibitor: 1.6; NS1 function inh: -5.7%

How did CCC1CCCCN1Cc1ccc(CNC(=O)CCc2nnc3ccc(N4CCCCC4)nn23)o1 (stereo not given) do in these assays?
Cycloheximide cs: 0.1; SARS PLpro yeast: -0.4%; Pf growth 96h: inconclusive; Pf growth 48h: inconclusive; Shiga inhibitor: -2.4; NS1 function inh: -2.3%

Results for COc1cccc(C(=O)Nc2sc(C(C)C)cc2C(N)=O)c1OC ?
Cycloheximide cs: -2.3; SARS PLpro yeast: -3.7%; Pf growth 96h: 13.1µM*; Pf growth 48h: inconclusive; Shiga inhibitor: -5.3; NS1 function inh: -152.4%

Results for O=C(OCC(=O)N1CCOCC1)c1ccccc1OCc1ccccc1 ?
SARS PLpro yeast: -1.6%; Pf growth 96h: 22.0%; Pf growth 48h: 22.0%

What do the screens show for `FC(F)(F)c1ccc(CN2C[C@@H]3C(c4ccccc4)C4(c5cccnc5)CC3(C4)[C@H]2c2ccccc2)cc1` (stereo not given in full)?
Cycloheximide cs: -6.1; SARS PLpro yeast: -6.9%; Pf growth 96h: 3.29µM*; Pf growth 48h: 2.33µM*; Shiga inhibitor: -6.3; NS1 function inh: 0.9%

Results for COc1cccc2sc3ccc(C#Cc4ccc(N)cc4)cc3c(=O)c12 ?
Cycloheximide cs: 40.8*; SARS PLpro yeast: -0.9%; Pf growth 96h: 151.6%; Pf growth 48h: 70.8%; Shiga inhibitor: 57.3*; NS1 function inh: -13.3%

What do the screens show for `C/C(=N\NC(=O)CCCNc1ccccc1)c1ccncc1`?
Cycloheximide cs: -1.0; SARS PLpro yeast: 0.6%; Pf growth 96h: inconclusive; Pf growth 48h: -1.6%; Shiga inhibitor: -3.5; NS1 function inh: -2.9%

How did CCC(O)(CC)C(=O)NN(C(=O)CCl)c1ccccc1 do in these assays?
Cycloheximide cs: 1.1; SARS PLpro yeast: 16.6%; Pf growth 96h: 5.22µM*; Pf growth 48h: inconclusive; Shiga inhibitor: 5.3; NS1 function inh: -7.1%

Results for COc1ccc(C(C(=O)NC(C)(C)C)N(C(=O)CNC(=O)c2cccs2)c2cccnc2)cc1OC (stereo not given) ?
Cycloheximide cs: -5.7; SARS PLpro yeast: -0.1%; Pf growth 96h: inconclusive; Pf growth 48h: 19.6%; Shiga inhibitor: -7.3; NS1 function inh: -2.9%

Results for NC(=O)c1cccc(NC(=O)Nc2ccc(Cl)cc2)c1 ?
Cycloheximide cs: 18.5*; Pf growth 96h: inconclusive; Pf growth 48h: 16.1%; Shiga inhibitor: 21.5; NS1 function inh: 11.4%

What do the screens show for `CN(CCCNC(=O)c1cc2c(Cl)nc3ccccc3c2s1)Cc1ccccc1`?
Cycloheximide cs: -0.5; SARS PLpro yeast: -3.0%; Pf growth 96h: inconclusive; Pf growth 48h: 3.29µM*; Shiga inhibitor: -8.1

Results for COC(=O)CCC(=O)OC1(C)C(=O)C2=CN(CC3CC3)C(c3ccc(OC)cc3)=CC2=C(Br)C1=O (stereo not given) ?
Cycloheximide cs: -4.0; SARS PLpro yeast: 2.7%; Pf growth 96h: inconclusive; Pf growth 48h: 13.1µM*; Shiga inhibitor: -8.5; NS1 function inh: inconclusive

Results for CCOCCCNC(=O)c1cn(C)c2ccc(S(=O)(=O)N3CCCC3)cc2c1=O ?
Cycloheximide cs: -1.0; SARS PLpro yeast: 1.3%; Pf growth 96h: 6.57µM*; Pf growth 48h: -27.1%; Shiga inhibitor: -5.9; NS1 function inh: 5.3%

Results for COc1ccc(NC(=O)N2CCCC(CCC(=O)N(C)CCc3ccccn3)C2)cc1 (stereo not given) ?
Cycloheximide cs: 29.6*; SARS PLpro yeast: 0.0%; Pf growth 96h: -17.6%; Pf growth 48h: 36.7%; Shiga inhibitor: 90.5*; NS1 function inh: 3.3%

How did CC(=O)N1c2ccc(Cl)cc2C2C=CCC2C1c1cccc2ccccc12 (stereo not given) do in these assays?
Cycloheximide cs: -0.3; SARS PLpro yeast: -68.5%; Pf growth 96h: 8.7%; Pf growth 48h: 13.1µM*; Shiga inhibitor: 12.0; NS1 function inh: 11.6%

Results for CCc1c(C)[nH]c2ccc(OC)cc2c1=S ?
Cycloheximide cs: -2.1; SARS PLpro yeast: -1.1%; Pf growth 96h: inconclusive; Pf growth 48h: inconclusive; Shiga inhibitor: -10.7; NS1 function inh: -3.6%

Results for CNC(=O)c1[nH]cnc1C(=O)N[C@@H](Cc1ccccc1)C(=O)OC(C)(C)C ?
Cycloheximide cs: 0.4; SARS PLpro yeast: 0.1%; Pf growth 96h: -3.9%; Pf growth 48h: -0.4%; Shiga inhibitor: -12.3; NS1 function inh: 3.7%

What do the screens show for `Cc1csc(NC(=O)c2ccc(OCC3CCCO3)cc2)n1` (stereo not given)?
Cycloheximide cs: 14.3*; SARS PLpro yeast: -2.5%; Pf growth 96h: 108.4%; Pf growth 48h: inactive; Shiga inhibitor: 39.5

How did O=C(CS(=O)(=O)c1ccccc1)Nc1nnc(-c2cccs2)o1 do in these assays?
SARS PLpro yeast: 13.7%; Pf growth 96h: -0.1%; Pf growth 48h: -0.7%

How did Cc1ccc(C)c(OCc2nc(-c3cccnc3)no2)c1 do in these assays?
Cycloheximide cs: 9.9; SARS PLpro yeast: inconclusive; Pf growth 96h: 28.7%; Pf growth 48h: 0.0%; Shiga inhibitor: 30.0; NS1 function inh: -8.1%

How did CCCS(=O)(=O)c1nc(S(=O)(=O)c2ccc(C)cc2)c(NCCCN2CCCC2=O)s1 do in these assays?
Cycloheximide cs: -1.4; SARS PLpro yeast: -3.1%; Pf growth 96h: 9.28µM*; Pf growth 48h: -15.7%; Shiga inhibitor: -10.1; NS1 function inh: -4.4%

What do the screens show for `O=C(NCCc1ccccc1)c1c[nH]c2c(F)cccc2c1=O`?
Cycloheximide cs: 23.2*; SARS PLpro yeast: 1.4%; Pf growth 96h: -2.4%; Pf growth 48h: 26.2%; Shiga inhibitor: 28.6*; NS1 function inh: -11.0%
